Data published in PubChem BioAssay (Tox21).
Records with an inconclusive call do not appear. The source made the active and inactive calls. Unless noted, the call rests on the fitted dose curve; in most records, active means well fitted curve in the direction sought with a large enough effect in the repeat runs; inconclusive means weak or mixed curves; inactive means flat fitted curve, though single readings scatter. Positions of bridges follow the written chain, without caps; N, C: chain ends. Non-standard residues stand in square brackets, D forms with d. Residues, ends and D or L forms follow the SMILES beside them. ξ: configuration not given here. *: point of attachment. d(aThr) = C[C@@H](O)[C@@H](N)C(=O)O; ξThr(3R) = C[C@@H](O)C(N)C(=O)O; X3 = CC[C@@H](C)CCCCC(=O)*; dDab = NCC[C@@H](N)C(=O)O

Key:
[1] = qHTS assay to test for compound auto fluorescence at 535 nm (green) in HEK293 cells (AID 720680)
[2] = qHTS assay to test for compound auto fluorescence at 460 nm (blue) in HEK293 cell free culture (AID 720681)
In short: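 Test compounds were pinned into cell-free culture medium (DMEM with 10% FBS) and fluorescence was read directly at Ex/Em 405/460 nm. Signals were expressed as fluorescence equivalents of triamterene, with DMSO vehicle as control.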

[3] = qHTS assay to test for compound auto fluorescence at 535 nm (green) in HEK293 cell free culture (AID 720682)
In short: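 Intrinsic compound fluorescence is measured in culture medium containing 10% FBS, with excitation at 485 nm and detection at 535 nm, referenced to fluorescein.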

[4] = qHTS assay to test for compound auto fluorescence at 590 nm (red) in HEK293 cell free culture (AID 720683)
In short: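 Tox21 10K library compounds were pinned into cell-free DMEM with 10% FBS and fluorescence was read at excitation 540 nm. Activity is expressed as Rose Bengal sodium equivalency.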

[5] = qHTS assay to test for compound auto fluorescence at 590 nm (red) in HepG2 cell free culture (AID 720684)
In short: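 Readout: intrinsic compound fluorescence at 590 nm emission after 540 nm excitation, scaled to Rose Bengal sodium. Matrix was cell-free MEM with 10% FBS; DMSO vehicle wells served as control.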

[6] = qHTS assay to test for compound auto fluorescence at 460 nm (blue) in HepG2 cell free culture (AID 720685)
In short: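 Cell-free plates of MEM plus 10% FBS received 23 nL compound or DMSO vehicle; blue-channel (405/460 nm) intensity scored against triamterene as reference fluorophore.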

[7] = qHTS assay to test for compound auto fluorescence at 535 nm (green) in HepG2 cell free culture (AID 720686)
[8] = qHTS assay to test for compound auto fluorescence at 460 nm (blue) in HepG2 cells (AID 720687)
In short: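 Cells (2,000/well in MEM with 10% FBS) attached overnight at 37 C, then were exposed to compound or DMSO for 1 hr at 37 C, 5% CO2. Fluorescence read at Ex/Em 405/460 nm, expressed as triamterene-equivalent signal.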

[9] = molecular target: Glucocorticoid receptor (Homo sapiens) (UniProt P04150); assay: qHTS assay to identify small molecule agonists of the glucocorticoid receptor (GR) signaling pathway (AID 720691; active means well fitted activation curve with a large enough effect in the signal ratio in the repeat runs, not every such curve was filed as active; the % refers to the signal ratio); details: GR-bla HeLa, beta-lactamase reporter ratio, 18 h; activation: at 62.4 µM (top of the series)
Glucocorticoid receptor (Homo sapiens), sequence (P04150 whole entry, looked up): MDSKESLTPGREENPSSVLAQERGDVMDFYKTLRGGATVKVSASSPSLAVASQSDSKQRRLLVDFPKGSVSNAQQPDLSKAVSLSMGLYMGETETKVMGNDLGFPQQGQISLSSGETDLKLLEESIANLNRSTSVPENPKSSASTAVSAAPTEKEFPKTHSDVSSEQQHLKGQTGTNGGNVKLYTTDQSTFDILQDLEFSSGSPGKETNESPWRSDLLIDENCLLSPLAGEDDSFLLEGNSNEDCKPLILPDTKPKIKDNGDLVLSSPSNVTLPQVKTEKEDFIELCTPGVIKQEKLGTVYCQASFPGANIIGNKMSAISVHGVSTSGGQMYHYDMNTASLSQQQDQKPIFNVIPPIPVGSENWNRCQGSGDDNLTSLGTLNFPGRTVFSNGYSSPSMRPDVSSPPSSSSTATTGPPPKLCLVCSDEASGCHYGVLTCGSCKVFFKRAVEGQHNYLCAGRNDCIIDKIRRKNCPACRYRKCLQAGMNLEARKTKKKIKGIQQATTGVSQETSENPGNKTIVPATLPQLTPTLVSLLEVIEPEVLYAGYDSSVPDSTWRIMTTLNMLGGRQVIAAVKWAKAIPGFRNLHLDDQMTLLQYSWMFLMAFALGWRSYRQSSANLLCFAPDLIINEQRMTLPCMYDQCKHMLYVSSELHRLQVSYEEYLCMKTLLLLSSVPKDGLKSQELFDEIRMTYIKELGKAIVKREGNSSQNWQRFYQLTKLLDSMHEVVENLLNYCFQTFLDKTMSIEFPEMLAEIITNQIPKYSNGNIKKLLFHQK
In short: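 Compounds in DMSO, alongside positive controls, were added to GR-bla HeLa reporter cells and incubated 18 h at 37 C; GRE-driven beta-lactamase was detected by fluorescence after 2 h with FRET substrate at room temperature.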

[10] = molecular target: Glucocorticoid receptor (Homo sapiens) (UniProt P04150); assay: qHTS assay to identify small molecule antagonists of the glucocorticoid receptor (GR) signaling pathway (AID 720692; active means well fitted inhibition curve with a large enough effect in the signal ratio in the repeat runs, not every such curve was filed as active; the % refers to the signal ratio)
In short: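 In a 1536-well cell format, compounds were added 4 h after seeding GR-bla HeLa cells, together with dexamethasone at 5 nM final; reporter activity was measured by FRET-substrate fluorescence following 18 h at 37 C.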

Measured: Potency

C[C@@H]1C/C=C/C=C/C=C/C=C/[C@H](O[C@@H]2O[C@H](C)[C@@H](O)[C@H](N)[C@@H]2O)C[C@@H]2O[C@](O)(C[C@@H](O)C[C@H]3O[C@@H]3/C=C/C(=O)O1)C[C@H](O)[C@H]2C(=O)O
inactive: all assays above

CO[C@H]1C[C@H](O[C@@H]2/C(C)=C/C[C@@H]3C[C@@H](C[C@]4(CC[C@H](C)[C@@H](C5CCCCC5)O4)O3)OC(=O)[C@@H]3C=C(C)/C(=N/O)[C@H]4OC/C(=C\C=C\[C@@H]2C)[C@]43O)O[C@@H](C)[C@@H]1O
inactive: all assays above

O=C(OC[C@H]1O[C@](O)(COC(=O)c2cccnc2)[C@@H](OC(=O)c2cccnc2)[C@@H]1OC(=O)c1cccnc1)c1cccnc1
inactive: all assays above

C[C@@H](O)[C@H]1C(=O)N2C(C(=O)[O-])=C(SC3Cn4cnc[n+]4C3)[C@H](C)[C@H]12 (stereo not given in full)
inactive: all assays above

CCCCCCCCCCCCCCCC(=O)OC[C@@H](COP(=O)([O-])OCC[N+](C)(C)C)OC(=O)CCCCCCCCCCCCCCC
inactive: all assays above

CC[C@@H](C)CCCCC(=O)N[C@H](CCN)C(=O)N[C@@H](C(=O)N[C@H](CCN)C(=O)N[C@@H]1CCNC(=O)C([C@@H](C)O)NC(=O)[C@@H](CCN)NC(=O)[C@@H](CCN)NC(=O)[C@@H](CC(C)C)NC(=O)[C@@H](Cc2ccccc2)NC(=O)[C@@H](CCN)NC1=O)[C@@H](C)O (stereo partly drawn) (X3-[dDab][d(aThr)][dDab][dDab][dDab][dF][dL][dDab][dDab][ξThr(3R)]; lactam 4-C)
inactive: all assays above

Cc1ncc(COP(=O)(O)O)c(CN)c1O
inactive: all assays above

COc1cc(C[C@@H]2NCCc3cc(O)c(O)cc32)cc(OC)c1OC
inactive: all assays above

NC(=O)Oc1ccc(Cc2ccccc2)cc1
inactive: all assays above

CCCCC(=O)N(Cc1ccc(-c2ccccc2-c2nn[nH]n2)cc1)[C@@H](C(=O)O)C(C)C
inactive: all assays above

CC1(C)S[C@@H]2[C@H](NC(=O)C(C(=O)Oc3ccc4c(c3)CCC4)c3ccccc3)C(=O)N2[C@H]1C(=O)O (stereo not given in full)
inactive: all assays above

O=[n+]1ccn([O-])c2ccccc21
inactive: all assays above

CCC(=O)NCCC1CCc2ccc3c(c21)CCO3 (stereo not given)
inactive: all assays above

CCC(C)C(C(=O)OCC[N+](C)(CC)CC)c1ccccc1 (stereo not given)
inactive: all assays above

CCC(C)[C@@H](N)C(=O)O (stereo not given in full)
inactive: all assays above

C/C(=C(\CCOC(=O)c1ccccc1)SS/C(CCOC(=O)c1ccccc1)=C(/C)N(C=O)Cc1cnc(C)nc1N)N(C=O)Cc1cnc(C)nc1N
inactive: all assays above

CC(CN1c2ccccc2Sc2ccc(S(=O)(=O)N(C)C)cc21)N(C)C (stereo not given)
inactive: all assays above

O=[N+]([O-])O[C@@H]1CO[C@H]2[C@@H]1OC[C@@H]2O
inactive: all assays above

O=C1CCC(=O)N1CO
inactive: all assays above

COC(F)(F)C(Cl)Cl
inactive: all assays above

CO[C@@]1(NC(=O)C2SC(=C(C(N)=O)C(=O)O)S2)C(=O)N2C(C(=O)O)=C(CSc3nnnn3C)CS[C@@H]21 (stereo not given in full)
inactive: all assays above

CCN(CC)Cc1cc(Nc2ccnc3cc(Cl)ccc23)ccc1O
inactive: all assays above

CCC(c1ccccc1)c1noc(CCN(CC)CC)n1 (stereo not given)
inactive: all assays above

CC(C)[C@H](N)C(=O)OCC(CO)OCn1cnc2c(=O)[nH]c(N)nc21 (stereo not given in full)
inactive: all assays above

O=C(NCCNCC(O)COc1ccc(O)cc1)N1CCOCC1 (stereo not given)
inactive: all assays above

COc1ccccc1N1CCN(CCCC(=O)c2ccc(F)cc2)CC1
inactive: all assays above

Cc1ncc(C[n+]2csc(CCOP(=O)(O)OP(=O)(O)O)c2C)c(N)n1
inactive: all assays above

COC1=C(C(=O)O)N2C(=O)[C@@H](NC(=O)[C@H](N)C3=CCC=CC3)[C@H]2SC1
inactive: all assays above

Nc1ccn(C[C@@H](CO)OCP(=O)(O)O)c(=O)n1
inactive: all assays above

CC(=O)Oc1cccc(C(=O)O)c1OC(C)=O
inactive: all assays above

C[N+](C)(CCCCCC[N+](C)(C)C1c2ccccc2-c2ccccc21)C1c2ccccc2-c2ccccc21
inactive: all assays above

CCC(=O)O[C@@H]1CC(=O)O[C@H](C)C/C=C/C=C/[C@H](O)[C@H](C)C[C@H](CC=O)[C@H](O[C@@H]2O[C@H](C)[C@@H](O[C@H]3C[C@@](C)(O)[C@@H](OC(=O)CC)[C@H](C)O3)[C@H](N(C)C)[C@H]2O)[C@H]1OC
inactive: all assays above

NC(=O)OCC(O)COc1ccc(Cl)cc1 (stereo not given)
inactive: all assays above

C=C[C@]1(C)C[C@@H](OC(=O)CO)[C@]2(C)[C@H](C)CC[C@]3(CCC(=O)[C@H]32)[C@@H](C)[C@@H]1O
inactive: all assays above

CCOC(=O)CN[C@@H](C(=O)N1CC[C@H]1C(=O)NCc1ccc(/C(N)=N/O)cc1)C1CCCCC1
inactive: all assays above

CC(=O)N[C@@H]1C(O[C@H]2O[C@H](C(=O)O)C(O)[C@H](O)[C@H]2O)[C@H](O)[C@@H](CO)O[C@H]1O[C@@H]1C(C(=O)O)O[C@@H](O[C@H]2[C@H](O)[C@@H](CO)OC(O)[C@@H]2NC(C)=O)[C@H](O)[C@H]1O (stereo not given in full)
inactive: all assays above

COc1ccc(CNCC(O)COc2ccc3[nH]c(=O)ccc3c2)cc1OC (stereo not given)
inactive: all assays above

CC1C(=O)CC2C3(C)CCC2(C(C)C(=O)O)C(=O)C13 (stereo not given)
inactive: all assays above

CCCCC(O)c1ccccc1 (stereo not given)
inactive: all assays above
